Results published in the supplement of paper PMC11417369.
± gives the standard deviation of the averaged measurements. The full ranking holds about 25,000 sequences; the median of “ln(normalized median fluorescence intensity)” is about 7.9, and the highest 2% start at about 11. Shown is part of a subset that was picked to be rich in the highest values.

Test system: PfAP2-I AP2 domain 3 (GST-tagged)
Assay: gcPBM binding intensity (ln(normalized median fluorescence intensity)); higher = stronger DNA binding
How it was run: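 In this array assay, P. falciparum DNA-binding domains with a GST tag, expressed in E. coli, were applied for 1 h to primer-extended double-stranded 36-bp intergenic genomic probes and negative controls on an Agilent 4 × 180k array. Bound protein was visualised with Alexa488 anti-GST antibody at 488 nm. Binding intensity is the highest Masliner-normalised natural-log median intensity across replicate spots of either probe orientation.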

Sequence | gcPBM binding intensity (ln)
TGTACACCCAGAAATGCACACACATATATATATATA [CACACA_site8716] | 9.54 ± 0.18
AAATATTATAGCACCACACACTTATTTTATATATAT [CACACA_site5281] | 10.8 ± 0.86
ATATTTCTGTGTGGATGTACATTATTAGCAGGCTTT [XGTACX_site6496] | 8.12 ± 0.73
CAACCTTTTTTGTTGGTGCATAATTTTTTTTTCTTT | 10.9 ± 0.52
ATGATGTCTTTATATTGTACATATATGAAGACGTTA [XGTACX_site7751] | 7.79 ± 0.29
GAAATAATTTCATATACACACATATACATACATACA [CACACA_site1358] | 8.44 ± 0.72
ATTATGAATTTAAGACGTACAAAAAATTTTTATTCA [XGTACX_site5682] | 7.8 ± 0.31
TAAAATATTTCAAAGGTGCAATGATAATTTAAGACG [GTGCAC_site9609] | 10.6 ± 0.54
ATATATATATATAGTGCACACATATAAAATATATAT [CACACA_site8884] | 11.5 ± 0.15
AAAGGGATGTTCATTCTTTTTTTTTTTTTTGTATAT [CACACA_negctrl_site511] | 7.16 ± 0.6
TGTGTAATATTCTGTTGTACATAACTCATAAATAAA [XGTACX_site5308] | 7.95 ± 0.31
AAAAAAAAAAAAAAAACACACATAAATAGCTCAAAT [CACACA_site3973] | 8.78 ± 0.49
ACATTTTTTTTTTTTTTTCTTTTTCTTTTTCTTTTT [CACACA_negctrl_site1295] | 7.72 ± 0.52
TTAGCAACTATTACTACACACATTTTTATATAACTT [CACACA_site6762] | 7.84 ± 0.59
ATGAAATATTTATTTGTGCACTTAATTTGTTGGAAA | 11.2 ± 0.21
TTTTTCTATAAAAAATGTACATATTTTATGAAGGAA [XGTACX_site821] | 7.96 ± 0.5
CCATCTTTTTTACGATGTACAAGTATAAGGTATACG [XGTACX_site2697] | 7.76 ± 0.46
CATTTTATTTTCTTTGTGCACAAAAATATTTTTTCT | 11.13 ± 0.092
ATATCTTATAATACGGTGCACTTGACATGAACAACT [GTGCAC_site9987] | 10.7 ± 0.3
TTTGTTTTTCATAGTGCACACATAACCAAAAATAGT [CACACA_site9030] | 11.3 ± 0.46
ATATATATTATATATAGTACTTTTTTGCGCAAATAT [XGTACX_site6849] | 8.08 ± 0.44
AAAGTGTTAACCTAATCTTTAGTTTTTAAACAATAT [CACACA_negctrl_site841] | 7.49 ± 0.59
TATATGTATGTTTGTGTGCACACATAAATATTATAT | 9.79 ± 0.042
TGGTTTATTTATTAAGTGCATAAATGCAATATATAT | 10.6 ± 0.44
ATTTTATTTTCATATGAACACACATATATATATTAT [CACACA_site8741] | 8.35 ± 0.45
AGGTAAAAATGGTAAGTGCATTAATGATAAAAAATG | 11.1 ± 0.18
TAAAAAATAAAATACACACACATATTTATATTTATA [CACACA_site6737] | 7.41 ± 0.4
AAGAATTTTCGATTTGCACACATTTGTAAAATAAAA [CACACA_site2354] | 9.16
